Test results as given in PubChem BioAssay (NCATS).
Several values for one entry are separate records, joined by “and”; a condition that tells them apart may be missing. Identical values can stand only once. Inconclusive results are not listed. Where a call stands in place of a potency, no number is given. Unmarked numbers belong to inactive results. Activity calls are given as the source filed them. The call rests on the fitted dose curve; in most records, active means well fitted cell-killing curve with a large enough effect; inconclusive means small, poorly fitted or top-dose-only effect, or effect the other way; inactive means flat fitted curve, though single readings scatter. Non-standard residues stand in square brackets, D forms with d. Residues, ends and D or L forms follow the SMILES beside them. *: point of attachment. Sta = CC(C)C[C@H](N)[C@@H](O)CC(=O)O; Isovaleryl = CC(C)CC(=O)*

tested on: CAOV3; assay: Primary qHTS to identify gynecologic anti-cancer compounds using libraries of approved drugs and bioactive compounds (AID 1345084); conditions: Gynecologic cancer cell panel viability, ATPlite luminescence, 48 h; series mostly up to 57.5 µM; further: nearly all actives have a fitted effect of over 55% in size
Description: National Center for Advancing Translational Sciences [NCATS] Assay Overview: Chemotherapeutic drug responses vary from cancer to cancer and from patient to patient. These variations could be caused by a number of factors including patient genomic background, tumor mutations, tumor heterogeneity, and aspects of drug treatment. Chemotherapeutic drug resistance is also a common issue and can lead to ineffective treatment and patient death. Here we have profiled the cell killing effects of thousands of compounds to characterize the responses in three gynecological cancers, identify cancer-selective compounds, and understand the diversity of responses to these compounds from pan-cancer suppressors to single cell line selective compounds. In this assay, we screened a 7,914 compound drug library that included approved drug and bioactive compounds in six ovarian, three cervical, and […] placental cancer cell lines using the ATPlite assay for cell viability. […] The cervical cancer cell lines included HeLa, Ca Ski, and C-33 A. The placental cancer cell lines included JEG-3. HEK 293T cells were used as the control cell line to determine the selectivity index. ATPlite is a luminescence based assay reliant on the conversion of a luciferase substrate to light in the presence of ATP. As a cytotoxic compound will suppress growth and decrease the number of cells, the concentration of ATP will decrease, and less light signal will be detected in the well.
Assay Protocol Summary: 1,000 cells in 4 uL of media were dispensed into white, solid bottom 1536-well plates using a Multidrop Combi (Thermo Scientific). The Assay plates were incubated for 16 hours at 37 C with 5% CO2 in assay plates, followed by the addition of 23 nL of DMSO or drug dissolved in DMSO. Each compound was assayed in five concentrations (0.092, 0.46, 2.3, 11.5, and 57.5 uM), using the automated Wako 1536 Pin Tool workstation and incubated at 37 C with 5% CO2 48 hours. 4 uL of ATPlite, the ATP monitoring reagent, was then added to the each well of the assay plates using the Multidrop Combi reagent dispenser followed by incubation for 15 minutes at room temperature. The resulting luminescence was measured using the ViewLux plate reader.
Potency means the concentration at half of the fitted maximal effect.

SMILES	Potency	activity change, negative = cytotoxicity
Cc1cc2c(s1)Nc1ccccc1N=C2N1CCN(C)CC1	inactive	–
CNC[C@H](O)c1ccc(O)c(O)c1	inactive	–
Cc1cc(=O)oc2cc(O)ccc12	inactive	–
CCN(CCO)CCCC(C)Nc1ccnc2cc(Cl)ccc12 (stereo not given)	–	21.3% [at 6.55 µM] and 5.51% [at 6.55 µM]
O=C(NCCO[N+](=O)[O-])c1cccnc1	inactive	–
OC(CN1CCN(c2cccc(Cl)c2)CC1)C(c1ccccc1)c1ccccc1 (stereo not given)	inactive	–
CN(c1nccc(=O)[nH]1)C1CCN(c2nc3ccccc3n2Cc2ccc(F)cc2)CC1	inactive	–
COc1cc(OC)c(C(=O)CCCN2CCCC2)c(OC)c1	inactive	–
N=C(N)c1ccc2cc(OC(=O)c3ccc(N=C(N)N)cc3)ccc2c1	inactive	–
CC1Cc2ccccc2N1NC(=O)c1ccc(Cl)c(S(N)(=O)=O)c1 (stereo not given)	inactive	–
CN(C)C(=O)[C@H](O)[C@H](Cc1ccccc1)NC(=O)c1cc2cc(Cl)ccc2[nH]1	inactive	–
CN(C)c1ccc(O)c2c1C[C@H]1C[C@H]3[C@H](N(C)C)C(=O)C(C(N)=O)=C(O)[C@@]3(O)C(=O)C1=C2O	inactive	–
Cc1nc2n(c(=O)c1CCN1CCC(c3noc4cc(F)ccc34)CC1)CCCC2	inactive	–
Nc1cccc2c1CN(C1CCC(=O)NC1=O)C2=O (stereo not given)	inactive	–
CC(C)c1nc(CN(C)C(=O)N[C@H](C(=O)N[C@@H](Cc2ccccc2)C[C@H](O)[C@H](Cc2ccccc2)NC(=O)OCc2cncs2)C(C)C)cs1	inactive	–
NC(=O)Cc1cccc(C(=O)c2ccccc2)c1N	inactive	–
CCC1=C(C)CN(C(=O)NCCc2ccc(S(=O)(=O)NC(=O)NC3CCC(C)CC3)cc2)C1=O (stereo not given)	inactive	–
O=C(OC1C[C@H]2CC[C@@H](C1)[N+]21CCCC1)C(O)(c1ccccc1)c1ccccc1 (stereo not given in full)	inactive	–
CC[C@]1(O)C[C@H]2CN(CCc3c([nH]c4ccccc34)[C@@](C(=O)OC)(c3cc4c(cc3OC)N(C=O)[C@H]3[C@@](O)(C(=O)OC)[C@H](OC(C)=O)[C@]5(CC)C=CCN6CC[C@]43[C@@H]65)C2)C1	inactive	–
O=C(O)CCNC(=O)c1ccc(N=Nc2ccc(O)c(C(=O)O)c2)cc1	inactive	–

SMILES	Potency	activity change, negative = cytotoxicity
CC(S)C(=O)NCC(=O)O (stereo not given)	inactive	–
COc1cc(C(C)=O)ccc1OCCCN1CCC(c2noc3cc(F)ccc23)CC1	inactive	–
Cn1c(NCCN(CCO)CCCc2ccc([N+](=O)[O-])cc2)cc(=O)n(C)c1=O	inactive	–
C=CCc1cc(OC)c(O)c(C(=O)NCCO)c1	inactive	–
CN1CCC(=C2c3ccccc3CCc3sccc32)CC1	inactive	–
COc1ccccc1N1CCN(CCN(C(=O)C2CCCCC2)c2ccccn2)CC1	inactive	–
CCCOc1ccc2nc(NC(=O)OC)[nH]c2c1	inactive	–
COCCCOc1ccnc(CS(=O)c2nc3ccccc3[nH]2)c1C (stereo not given)	inactive	–
CCC(C)(Oc1ccc(C2(c3ccc(OC(C)(CC)C(=O)O)cc3)CCCCC2)cc1)C(=O)O (stereo not given)	inactive	–
Cc1ncc([N+](=O)[O-])n1CC(C)O (stereo not given)	inactive	–
O=C(c1ccccc1)c1ccc2n1CCC2C(=O)O (stereo not given)	inactive	–
NNc1nncc2ccccc12	inactive	–
O=C(O)c1cccc(-c2noc(-c3ccccc3F)n2)c1	10 µM (active) and 11.2 µM (active)	–
c1ccc2[nH]c(-c3cscn3)nc2c1	inactive	–
Clc1ccc(C(Cn2ccnc2)OCc2ccc(Sc3ccccc3)cc2)c(Cl)c1 (stereo not given)	inactive	–
CC(C)CC(=O)N[C@H](C(=O)N[C@H](C(=O)N[C@@H](CC(C)C)[C@@H](O)CC(=O)N[C@@H](C)C(=O)N[C@@H](CC(C)C)[C@@H](O)CC(=O)O)C(C)C)C(C)C (Isovaleryl-VV[Sta]A[Sta]-OH)	inactive	–
CC1(C)CCC(C)(C)c2cc(NC(=O)c3ccc(C(=O)O)cc3)ccc21	inactive	–
CC(C)[C@H](N)C(=O)OCCOCn1cnc2c(=O)[nH]c(N)nc21	inactive	–
O=C1CCc2ccc(OCCCCN3CCN(c4cccc(Cl)c4Cl)CC3)cc2N1	inactive	–
CCC[C@@H]1C[C@@H](C(=O)N[C@@H]([C@H]2O[C@H](SC)[C@H](O)[C@@H](O)[C@H]2O)[C@@H](C)O)N(C)C1	inactive	–
